Only some compounds are listed: those with a hit (about 9.2% of all), similar ones and a draw of the others.
Rab9 promoter act: activators of Rab9 promoter; hit rate 2.8% among 320,000; Potency, µM (top dose mostly 9.22 µM), for inactives: top-dose activation, negative = inhibition, most hits filed as activators; Huh7 Rab9 promoter-luciferase reporter, luminescence, 24 h; also: % of control where 0% means no effect; nearly all actives have a fitted effect of over 60% in size
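Promoter activation is measured as luciferase luminescence in Huh7 cells stably transfected with a Rab9 promoter–luciferase construct, following 24 h compound exposure at 37 °C and 10 min reagent incubation at ambient temperature.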
NPC1 promoter act: activators of NPC1 promoter | Huh7 NPC1 promoter luciferase reporter, 24 h | Potency, µM (titrated, usually from 9.22 µM), without a hit: at the top dose activation, usual class: activators | hit rate 2.4% among 320,000 | AID 485313; also: % of control where 0% means no effect; nearly all actives have a fitted effect of over 60% in size
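Luminescence read-out of NPC1 promoter-driven luciferase in stably transfected Huh7 cells; compounds delivered in DMSO and left 24 h at 37C, 5% CO2, qHTS titration format.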
FLuc modulator: inhibits or activates purified firefly luciferase, miR-21 counter-screen | purified FLuc, Km substrates, luminescence inhibition | Potency, µM (top dose mostly 57.5 µM), for the others: at the highest dose activity change, negative = inhibition, usual class: inhibitors | hit rate 6.9% among 360,000 | AID 588342;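 also: plate controls were vehicle for no effect and reference inhibitor for full effect; nearly all actives have a fitted effect of over 55% in size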
Target sequence (P08659 whole entry, looked up): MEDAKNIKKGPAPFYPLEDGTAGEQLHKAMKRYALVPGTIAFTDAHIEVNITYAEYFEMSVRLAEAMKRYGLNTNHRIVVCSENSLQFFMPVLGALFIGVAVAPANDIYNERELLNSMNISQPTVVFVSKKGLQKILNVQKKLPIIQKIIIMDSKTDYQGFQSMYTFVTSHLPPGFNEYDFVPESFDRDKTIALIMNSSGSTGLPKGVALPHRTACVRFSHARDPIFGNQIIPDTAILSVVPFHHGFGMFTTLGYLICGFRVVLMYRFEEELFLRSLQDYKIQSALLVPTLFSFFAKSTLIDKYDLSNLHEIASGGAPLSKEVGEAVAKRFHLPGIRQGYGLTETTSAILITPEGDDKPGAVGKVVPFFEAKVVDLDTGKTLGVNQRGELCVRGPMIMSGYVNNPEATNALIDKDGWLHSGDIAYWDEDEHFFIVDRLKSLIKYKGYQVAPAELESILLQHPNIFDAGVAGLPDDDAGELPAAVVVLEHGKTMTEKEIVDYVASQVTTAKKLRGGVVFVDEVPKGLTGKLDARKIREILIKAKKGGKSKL
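Purified P. pyralis luciferase (10nM final) with 10uM D-luciferin and 10uM ATP (Km levels) in 50mM Tris acetate pH 7.5, 10mM Mg acetate, 0.01% Tween-20, 0.05% BSA; qHTS 6-point titration, ~60 µM downward; luminescence read.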
ELG1 genotox: inducers of genotoxicity in HEK293T ELG1-luciferase cells; HEK293T ELG1-luciferase reporter, luminescence, 16 h; Potency, µM (series often up to 46 µM), for inactives: at the top dose activity change, positive = activation, hits mostly activators; hit rate 1.3% among 330,000; also: % of control where 0% means no effect; nearly all actives have a fitted effect of over 60% in size
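16 hr compound incubation (37 °C, 5% CO2) of HEK293T cells carrying luciferase-tagged ELG1; luciferase then measured by ONE-Glo luminescence after 30 min at RT.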
ELG1 DNA repair: blocks ELG1-dependent DNA repair in HEK293T cells | AID 504467 | Potency, µM (highest dose often 46.1 µM), for inactives: top-dose activity change, negative = inhibition, actives largely listed as inhibitors | HEK293T ELG1-luciferase reporter, luminescence, 16 h; DNA damage induced by 5-fluorouridine | hit rate 2.3% among 330,000; also: % is scaled to controls: 0 for no effect and ±100 for the full control effect; nearly all actives have a fitted effect of over 55% in size
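Overnight (16 hr) co-exposure of 2,000 cells/well to 5-fluorouridine and compound at 37 °C preceded detection. Luciferase was quantified via ONE-Glo luminescence; loss of signal denotes inhibition.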
SMN2 splice enh: increases expression of the SMN2 splice variant. HEK293 SMN2-luciferase splicing reporter, luminescence, 30-36 h. Potency, µM (highest dose often 46.1 µM), for inactives: at the highest dose activity change, positive = activation, most hits filed as activators. hit rate 2.8% among 210,000; also: % of control where 0% means no effect; nearly all actives have a fitted effect of over 55% in size
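HEK293 cells carry an SMN2 minigene-luciferase reporter in which exon 7 inclusion puts luciferase in frame. Cells were seeded at 2000 cells/well, attached for 10-12 hours, then exposed to compounds for 30-36 hours at 37C before ONE-Glo luminescence.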
* = called active by the depositor; u = inconclusive; x = no result given; [ ] = dose if it differs, or a comment. Calls follow the shape of the dose curve; as a rule, active = well fitted curve in the direction sought with a large enough effect; inconclusive = small, poorly fitted or top-dose-only effect, or another doubt; inactive = no such curve, though single readings can be large; an effect the other way counts as inactive or inconclusive. Potency is read from the fitted curve at half-maximal effect.

SMILES | Rab9 promoter act | NPC1 promoter act | FLuc modulator | ELG1 genotox | ELG1 DNA repair | SMN2 splice enh
Cc1nn(-c2ccc(N3CCOCC3)nn2)c(C)c1CCC(=O)NCc1ccc(Cl)cc1 | x | x | -7.3% | x | x | x
O=C(O)c1cc(N=Nc2c(O)ccc3ccccc23)cc(C(=O)O)c1 | -3.0% | -0.2% | u | 0.2% | 6.9% | -9.4%
COc1cc(C(=O)NCCNc2nc3ccc(C)cc3cc2C#N)cc(OC)c1OC | -5.0% | 3.3% | -12.2% | -2.0% | 14.6µM* | x
Cc1c(C(=O)Nc2ccc(-c3nnc4n3CCCCC4)cc2)oc2c1ccc1ccccc12 | 0.8% | -7.8% | u | -15.2% | 16.4µM* | -11.2%
C/C(=N\Nc1nc2ccccc2[nH]1)c1ccc(N2CCOCC2)cc1 | u | 3.98µM* | 1.07µM* | 9.6% | u | u
Cc1cc(C(=O)N/N=C/c2c[nH]c3ccccc23)c(C)o1 | -0.3% | 1.2% | 19µM* | 11.0% | u | -2.6%
O=C(Nc1ccccc1)c1ccncc1 | x | x | 1.4% | x | x | 21.7%
C/C(CC(=O)Nc1ccc(Cl)c(C(F)(F)F)c1)=N\NC(=O)c1ccccc1O | -0.6% | 0.6% | 16.9µM* | -5.8% | -11.0% | 9.8%[1.84 µM]
Cc1cc(O)c(NC(=O)c2ccc(Br)o2)cc1C | 17.4% | 20.1% | u | u | u | 14.1µM*
CC1CCCN(C(=O)CNC(=O)c2sc3ccccc3c2Cl)C1 (stereo unspecified) | 2.51µM* | u | 15.1µM* | u | u | x
Clc1ccc(-c2nc3cnccn3c2Nc2ccc3c(c2)OCO3)cc1 | 1.2% | -5.6% | u | -5.1% | -16.7% | 0.7%
COc1cc(NC(=O)c2cc3nc(-c4ccccc4)cc(-c4ccccc4)n3n2)cc(OC)c1OC | -0.7% | -0.6% | 4.0% | -5.6% | 10µM* | -2.3%
CCCCN1CC(=O)N2[C@H]3c4cc(Cl)ccc4OC[C@@H]3[C@H](c3ccccc3)[C@]2(C)C1=O | -9.6% | 1.1% | 0.0% | -4.0% | 18.3µM* | x
CCOCCc1nn2c(=O)cc(COC(=O)C(CC)c3ccccc3)nc2s1 (stereo unspecified) | x | x | -4.2% | x | x | x
COc1ccc(C(=O)Nc2nc3ccccc3s2)cc1 | 0.282µM* | 0.631µM* | 0.239µM* | -4.7% | u | x
COc1ccc(-c2nc(SCC(=O)NC3CCCC3)c(-c3ccc(F)cc3)[nH]2)cc1OC | x | x | u | x | x | 3.1%
O=C(CNC(=O)c1ccco1)Nc1ccc2c(c1)OCCO2 | 1µM* | 1.78µM* | 6.01µM* | 1.16µM* | u | x
Cc1ccc(-c2cn3c(n2)CCCC3)cc1 | -6.1% | -11.0% | -5.8% | 0.3% | -14.1% | -24.9%
CCN(C(=O)COC(=O)c1cccc(S(=O)(=O)N2CCOCC2)c1)C1CCS(=O)(=O)C1 (stereo unspecified) | -1.4% | -0.5% | 3.7% | 3.4% | 15.7% | x
CSCCC(NS(=O)(=O)c1cccs1)C(=O)Nc1ccc(C)c(Cl)c1 (stereo unspecified) | x | x | -3.0% | x | x | 4.0%
O=C(Cn1c(-c2cccs2)cc2ccccc21)NCc1ccccc1Br | x | x | -5.2% | x | x | x
O=c1c2ccccc2oc2ccc(Oc3ccccc3)cc12 | 1.78µM* | 2.82µM* | 4.26µM* | u | u | x
Cc1cc(Br)ccc1NC(=O)CN1C(=O)c2cccnc2Sc2ccccc21 | x | x | -1.6% | x | x | -1.7%
Cc1ccc(NC(=O)c2ccc(OC(=O)C(C)Oc3ccc(Cl)cc3C)cc2)cc1 (stereo unspecified) | 1.78µM* | 4.47µM* | -27.3% | u | u | 8.91µM*
CN(C)c1ccc(C(CNC(=O)c2ccc(C(C)(C)C)cc2)N2CCOCC2)cc1 (stereo unspecified) | x | x | 4.6% | x | x | x
SMILES | Rab9 promoter act | NPC1 promoter act | FLuc modulator | ELG1 genotox | ELG1 DNA repair | SMN2 splice enh
O=C(COC(=O)c1ccccc1Br)NC1CCCC1 | 20.9% | 29.4% | 16.9µM* | u | u | x
CC(Nc1ccc2c(c1)OCCO2)C(=O)N1CCc2ccccc21 (stereo unspecified) | 29.5% | 10.3% | 26.9µM* | 12.3% | u | 15.9%
Cc1ccc(-c2cnn(-c3ccccc3)c2N)cc1 | 1.12µM* | 0.447µM* | 1.35µM* | u | u | x
CN(C)c1ccc(-c2nc(NCc3cccnc3)c3ccccc3n2)cc1 | x | x | x | x | x | -88.8%
CCCCN(C(=O)CCn1c(=O)oc2ccccc21)c1ccccc1 | -0.7% | 0.4% | 1.3% | -7.9% | -13.0% | -27.6%
COC(=O)c1c(-c2cccs2)csc1NC(=O)COc1ccc(C)cc1 | x | x | -18.4% | x | x | x
O=C(CNc1ccc(F)cc1)c1ccccc1 | 0.4% | 2.9% | 15.1µM* | u | u | 19.5%
O=C(c1ccccc1)c1cc2ccc(O)cc2oc1=O | 13.7% | 23.1% | 19µM* | 5.6% | u | 0.5%
C/C(=N\NC(=O)COc1ccc(C)cc1C(C)C)c1ccc(-n2ccnc2)cc1 | 13.7% | 5.6% | 1.9µM* | -1.6% | -15.6% | 9.3%
COc1ccc(C(=O)Nc2ccc(N3CCN(C(C)=O)CC3)cc2)cc1[N+](=O)[O-] | 0.3% | -7.4% | 2.5% | 0.3% | 2.9% | -10.6%
COc1ccccc1C/C(N)=N/OC(=O)c1cccc([N+](=O)[O-])c1 | 2.6% | -3.2% | 11.8% | -2.5% | 0.0% | -7.0%
CCCC(=O)n1nc(-c2ccc(Cl)cc2)nc1SC | 27.3% | 27.8% | u | u | u | u
O=C(Nc1ccc2c(c1)OCO2)c1cccs1 | x | x | 13.5µM* | x | x | u
COc1ccc(-c2cc(C(=O)NNC(=O)c3csc(N4CCOCC4)n3)c3ccccc3n2)cc1OC | 4.8% | -0.2% | 9.53µM* | -25.8% | u | x
O=C(N/N=C/c1cc(Cl)cc([N+](=O)[O-])c1O)c1cc(-c2ccccn2)nc2ccccc12 | -16.3% | -4.8% | 21.3µM* | 9.5% | u | x
O=C(Nc1cc(-c2ccccc2)[nH]n1)c1ccccc1 | 0.631µM* | 0.562µM* | 4.78µM* | u | u | x
O=C(CSc1ccccc1)NN1C(=O)c2ccccc2C1=O | 0.1% | -1.4% | -3.8% | -1.6% | 7.9% | -4.9%
O=C(Oc1ccc(-c2cnc3ccccc3n2)cc1)c1cccc([N+](=O)[O-])c1 | u | u | u | 7.31µM* | u | 31.6µM*
O=C(Cn1nnc(-c2ccccc2Cl)n1)Nc1cccc(S(=O)(=O)N2CCCC2)c1 | x | x | x | -3.3% | 23.1µM* | x
CC(=O)Nc1ccc(NC(=O)c2ccc(C3SCC(=O)N3CCc3ccccc3)cc2)cc1 (stereo unspecified) | -4.1% | -1.9% | -1.5% | -4.4% | 23.1µM* | -25.8%
Cc1ccc(C(=O)CNc2ccccc2)cc1 | 24.0% | 18.9% | 9.53µM* | u | u | x
COc1ccc(OC)c(-c2csc(N(Cc3ccco3)C(=O)c3ccco3)n2)c1 | -2.8% | -4.5% | -0.1% | 0.8% | 18.3µM* | -26.9%
Cc1nc(SCC(=O)Nc2cccc(Cl)c2)n[nH]1 | -1.3% | -6.4% | 3.7% | 2.7% | -0.3% | 14.9%

Source: PubChem (National Center for Advancing Translational Sciences (NCATS))
